For 26 molecules, Potency results are on record in PubChem BioAssay (NCATS).

The target of experiment [1] is Glutathione peroxidase 1 (Homo sapiens) (UniProt P07203). Description: Primary qHTS Assay for Inhibitors of Recombinant Selenoprotein Glutathione Peroxidase 1 (GPX1) (AID 1845191). In short, it runs like this:
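GR-coupled assay: compounds preincubated 30 min at room temperature with GPX1, then reaction started with CHP; final 10 nM GPX1, 1 mM GSH, 0.5 mM CHP, 0.5 mM NADPH, 100 nM GR, 0.01% BSA, pH 7.5 Tris buffer. NADPH fluorescence (340/450 nm) read at 0 and 15 min.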
For orientation: qHTS replaces the single test concentration by a dilution series.

The target of experiment [2] is Phospholipid hydroperoxide glutathione peroxidase GPX4 (Homo sapiens) (UniProt P36969). Description: Primary qHTS Assay for Inhibitors of Recombinant Selenoprotein Glutathione Peroxidase 4 (GPX4) (AID 1845192). In short, it runs like this: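 GR-coupled assay: recombinant GPX4 preincubated 30 min with compound at room temperature; final 200 nM GPX4, 1 mM GSH, 0.5 mM cumene hydroperoxide, 0.5 mM NADPH, 100 nM GR, 0.01% BSA, pH 7.5 Tris. NADPH fluorescence (340/450 nm) read at 0 and 15 min.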
Sequence of Phospholipid hydroperoxide glutathione peroxidase GPX4 (Homo sapiens) (P36969 whole entry, looked up): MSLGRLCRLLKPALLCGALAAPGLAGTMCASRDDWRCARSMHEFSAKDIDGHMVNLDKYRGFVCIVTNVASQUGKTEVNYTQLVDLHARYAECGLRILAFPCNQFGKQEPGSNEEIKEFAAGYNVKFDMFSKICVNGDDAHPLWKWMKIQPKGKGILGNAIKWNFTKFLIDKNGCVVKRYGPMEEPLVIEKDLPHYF

Inconclusive results are not listed. A call without a number means that no potency is given here. The source made the active and inactive calls. Calls come from the whole dose curve; as a rule, active = well fitted inhibition curve with a large enough effect; inconclusive = small, poorly fitted or top-dose-only effect; inactive = flat fitted curve, though single readings scatter. *1 amine or outer side, *2 acyl side, *3 side chain or, on linkers, in order; H or OH if unused. Where a SMILES comes first, the peptide text is derived from it. Side-chain parts run from the residue outwards. [ ]: non-standard residue; d: D form. The star is where a group is joined. Ethylenediamine = C(CN[*:2])N[*:1]; Hyp = O=C(O)[C@@H]1C[C@@H](O)CN1; Phg = N[C@H](C(=O)O)c1ccccc1; CO = O=C([*:1])[*:2]; Bn = c1ccc(C*)cc1
Note: nearly all actives have a fitted effect of over 65% in size.
Potency is the fitted concentration of half-maximal effect.

Sequence of Glutathione peroxidase 1 (Homo sapiens) (P07203 whole entry, looked up): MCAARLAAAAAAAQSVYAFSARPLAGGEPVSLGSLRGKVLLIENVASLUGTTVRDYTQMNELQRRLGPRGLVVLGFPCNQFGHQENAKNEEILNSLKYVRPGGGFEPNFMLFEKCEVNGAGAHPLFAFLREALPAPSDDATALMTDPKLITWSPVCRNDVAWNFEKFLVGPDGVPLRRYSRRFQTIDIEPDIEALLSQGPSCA

`CCCCCCO[C@@H](C)c1cccc(-c2csc(NC(=O)c3cc(Cl)c(/C=C(\C)C(=O)O)c(Cl)c3)n2)c1OC`: the Potency entry in experiment [1] was “inactive”. Also, in experiment [2], the Potency was 2.51 µM (active).
On the same counts, the results for `CCCCCCCCCCCCCCCCCC(=O)NCCCC[C@H](NC(=O)CC[C@@H](NC(=O)[C@H](C)NC(=O)[C@@H](C)O[C@H]1[C@H](O)[C@@H](CO)OC(O)[C@@H]1NC(C)=O)C(N)=O)C(=O)O` (some centres not stated) are “inactive” and “inactive”.
On the same counts, the results for `NCCCC[C@@H]1NC(=O)[C@@H](Cc2c[nH]c3ccccc23)NC(=O)[C@H](c2ccccc2)NC(=O)[C@@H]2C[C@@H](OC(=O)NCCN)CN2C(=O)[C@H](Cc2ccccc2)NC(=O)[C@H](Cc2ccc(OCc3ccccc3)cc2)NC1=O` (cyclo([Hyp]([CO-Ethylenediamine])[Phg][dW]KY(Bn)F)) are “inactive” and “inactive”.
On the same counts, the results for `CC(=O)OC1CC(OC2C(O)CC(OC3C(O)CC(OC4CCC5(C)C(CCC6C5CCC5(C)C(C7=CC(=O)OC7)CCC65O)C4)OC3C)OC2C)OC(C)C1O` (configuration not stated) are “inactive” and “inactive”.
As to `CC(C)OC(=O)CCC/C=C\C[C@@H]1[C@@H](/C=C/[C@@H](O)COc2cccc(C(F)(F)F)c2)[C@H](O)C[C@@H]1O`, the Potency result in experiment [1] and in experiment [2] was “inactive” in each case.
`CC=CC1=C(C(=O)O)N2C(=O)[C@@H](NC(=O)[C@H](N)c3ccc(O)cc3)[C@H]2SC1`: the Potency in experiment [1] was 7.85 µM (active). Further, the Potency entry in experiment [2] is “inactive”.
For `CC(=O)OC1CCC2(C)C(=CCC3C2CCC2(C)C(c4cccnc4)=CCC32)C1` (configuration not stated), in that order: “inactive” and “inactive”.
Take `COc1ccc(CC(C)(C)NC[C@H](O)c2cc(O)cc3c2OCC(=O)N3)cc1`: the Potency result in experiment [1] and in experiment [2] was “inactive” each time.
As to `CC[C@H]1OC(=O)[C@H](C)[C@@H](O[C@H]2C[C@@](C)(OC)[C@@H](O)[C@H](C)O2)[C@H](C)[C@@H](O[C@@H]2O[C@H](C)C[C@H](N(C)C)[C@H]2O)C(C)(O)C[C@@H](C)/C(=N\OCOCCOC)[C@H](C)[C@@H](O)[C@]1(C)O` (some centres not stated), the Potency result in experiment [1] and in experiment [2] was “inactive” in each case.
In the case of `OC(c1ccccc1)(c1ccccc1)C12CC[N+](CCOCc3ccccc3)(CC1)CC2`, the Potency result in experiment [1] and in experiment [2] was “inactive” each time.
In the case of `NC(N)=NCCC[C@@H](N)C(=O)N[C@@H](CCCN=C(N)N)C(=O)N1CCC[C@H]1C(=O)N1C[C@H](O)C[C@H]1C(=O)NCC(=O)N[C@@H](Cc1cccs1)C(=O)N[C@@H](CO)C(=O)N1Cc2ccccc2C[C@@H]1C(=O)N1[C@H](C(=O)N[C@@H](CCCN=C(N)N)C(=O)O)C[C@@H]2CCCC[C@@H]21`, the Potency result in experiment [1] and in experiment [2] was “inactive” in each case.
`CO[C@@H]1[C@@H](O[C@@H]2O[C@H](C)[C@@H](O[C@H]3C[C@@](C)(O)[C@H](O)[C@H](C)O3)[C@H](N(C)C)[C@H]2O)[C@@H](CC=O)C[C@@H](C)[C@@H](O[C@H]2CC[C@H](N(C)C)[C@@H](C)O2)/C=C/C=C/C[C@H](C)OC(=O)C[C@H]1O`: the Potency result in experiment [1] and in experiment [2] was “inactive” in each case.
As to `CCCC1CC(C(=O)NC(C(C)Cl)C2OC(SC)C(OP(=O)(O)O)C(O)C2O)N(C)C1` (configuration not stated), the Potency result in experiment [1] and in experiment [2] was “inactive” each time.
As to `CCOc1cc(C(CS(C)(=O)=O)N2C(=O)c3cccc(NC(C)=O)c3C2=O)ccc1OC` (configuration not stated), the Potency result in experiment [1] and in experiment [2] was “inactive” in each case.
For the molecule `C=C1/C(=C/C=C2\CCC[C@]3(C)[C@@H]([C@H](C)CCCC(O)(C(F)(F)F)C(F)(F)F)CC[C@@H]23)C[C@@H](O)C[C@@H]1O`, the Potency entry in experiment [1] was “inactive”. Besides, in experiment [2], the Potency was 14.1 µM (active).
Regarding `CCC(c1ccccc1)c1c(O)c2ccccc2oc1=O` (configuration not stated), the Potency entry in experiment [1] and in experiment [2] was “inactive” in each case.
For the molecule `CCC1OC(=O)[C@H](C)C(=O)[C@H](C)[C@@H](OC2O[C@H](C)C[C@H](N(C)C)[C@H]2O)[C@](C)(OC)C[C@@H](C)C(=O)[C@@H](C)[C@@H]2N(CCCCn3cnc(-c4cccnc4)c3)C(=O)O[C@]12C` (some centres not stated), the Potency entry in experiment [1] and in experiment [2] was “inactive” throughout.
Regarding `Cc1cc(CC(C)C[Si](C)(O[Si](C)(C)C)O[Si](C)(C)C)c(O)c(-n2nc3ccccc3n2)c1` (configuration not stated), the Potency result in experiment [1] and in experiment [2] was “inactive” in each case.
As to `CC1CC2C3CCC4=CC(=O)C=CC4(C)C3(F)C(O)CC2(C)C1(O)C(=O)COC(=O)c1cccc(S(=O)(=O)O)c1` (configuration not stated), the Potency result in experiment [1] is “inactive”. Also, the Potency in experiment [2] is 20 µM (active).
On the same counts, the results for `CC(C)=C/C(C)=N\Nc1nncc2ccccc12` are “inactive” and “inactive”.
For `CN[C@@H]1[C@@H](O)[C@@H](O[C@@H]2[C@@H](O)[C@H](OC3O[C@H](CN)[C@@H](O)[C@H](O)[C@H]3O)[C@@H](N)C[C@H]2NC(=O)[C@@H](O)CN)OC[C@]1(C)O` (some centres not stated), in that order: “inactive” and “inactive”.
With `CCCN1C[C@H](C)[C@@H](O)[C@](C)(O)[C@@H](CC)OC(=O)[C@H](C)[C@@H](O[C@H]2C[C@@](C)(OC)[C@@H](O)[C@H](C)O2)C(C)[C@@H](O[C@@H]2O[C@H](C)C[C@H](N(C)C)[C@H]2O)[C@](C)(O)C[C@H]1C` (some centres not stated), the Potency result in experiment [1] and in experiment [2] was “inactive” each time.
Consider `CC(C)OC(=O)[C@H](C)N[P@@](=O)(OC[C@H]1O[C@@H](n2ccc(=O)[nH]c2=O)[C@](C)(F)[C@@H]1O)Oc1ccccc1`, for which the Potency result in experiment [1] and in experiment [2] was “inactive” throughout.
Consider `OC[C@H]1O[C@H](O[C@H]2[C@H](O)[C@@H](O)[C@H](O)O[C@@H]2CO)[C@H](O)[C@@H](O)[C@@H]1O`, for which the Potency result in experiment [1] and in experiment [2] was “inactive” in each case.
For the molecule `COc1cc2c(c(OC)c1OC)-c1c(cc3c(c1OC)OCO3)C[C@H](C)[C@@](C)(O)C2`, the Potency result in experiment [1] and in experiment [2] was “inactive” in each case.
Regarding `Cc1nccn1CCC(C(N)=O)(c1ccccc1)c1ccccc1`, the Potency entry in experiment [1] and in experiment [2] was “inactive” throughout.
